Source: PubChem BioAssay (NCI)
Compounds without any hit were thinned out: in the full panel of roughly 79,000, 15% have a hit. Values without a mark were called inactive. The source made the active and inactive calls. Cut-off read from the data, not from the text of the source: active = growth inhibition above about 70%; inactive = the rest.

Assay: NCI Yeast Anticancer Drug Screen. Data for the mec2-1 strain (AID 157)
Conditions: S. cerevisiae mec2-1 strain, at 50.0 µM (retest, dose inferred, filed as 5.0), stronger effect = higher value
In short: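 Strain: mec2-1 (DNA repair/cell cycle alteration). Compound exposure, then growth measured; inhibition expressed relative to vehicle.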

Row | Compound | growth inhibition
1 | Nc1nc2c(ccc3ccccc32)s1 | 37%
2 | O=C(O)CCCCC1CCCCC1.[Cu+2] | 90% (active)
3 | O=Cc1ccc(O)c2ccccc12 | 47%
4 | CC(=Nc1ccc(N(C)C)cc1)c1ccccc1 | 78% (active)
5 | C/C(Cl)=N\OC(=O)Nc1ccc(C)cc1 | 99% (active)
6 | COC(=O)C1CCC(c2ccccc2)CC1C(=O)OC (stereo not given) | 6%
7 | CCCCNC(=S)NC1C2CC3CC(C2)CC1C3 (stereo not given) | 64%
8 | CCN(CC)CCOC(=O)CCN1CC2CCC(CC2)C1 | 7%
9 | CCOc1ccc(-c2nc3ccc(-c4nc5ccc(N6CCN(C)CC6)cc5[nH]4)cc3[nH]2)cc1 | 99% (active)
10 | NC(CCC(=O)NC(CS(=O)(=O)O)C(=O)O)C(=O)O (stereo not given) | 2%
11 | CSc1cc(C(=O)O)nc(N)n1 | 0%
12 | CCN(CC)CCCNc1c(O)cc(C)c2sc3ccccc3c(=O)c12 | 99% (active)
13 | C=C1C(=O)OC2C1CC1OC2C(C)CCC/C(C)=C\CCC1(C)O (stereo not given) | 25%
14 | O=C1C=CC2=Nc3ccccc3CCC2=C1 | 95% (active)
15 | CC(C)CC(CC(C)C)OP(=O)(O)OC(CC(C)C)CC(C)C | 72% (active)
16 | O=C(O)c1ccccc1Cc1ccc2c(c1)Cc1ccccc1-2 | 67%
17 | Nc1c(F)cccc1F | 0%
18 | COc1cc(OC)c(SSCCCCS(=O)O)c(OC)c1 | 44%
19 | S=C1Nc2cnc3ccccc3c2SC1c1ccccc1 (stereo not given) | 98% (active)
20 | CC(C)CCCC(C)[C@H]1CCC(C2C[C@@H](O)[C@@H]3CC(O)[C@@H](O)C[C@]3(CO)C2=O)[C@]1(C)CCO (stereo not given in full) | 99% (active)

Row | Compound | growth inhibition
21 | CN(C)CC(CN(C)C)C(=O)c1ccc(Oc2ccc(Cl)c(Cl)c2)cc1 | 97% (active)
22 | CN1c2ccccc2C(C)(C)C12C=Cc1cc(O)ccc1O2 (stereo not given) | 10%
23 | CC(C)Cc1ncc(CC(C)C)n(O)c1=O | 98% (active)
24 | Nc1ccc(SSc2ccc(N)cc2)cc1 | 98% (active)
25 | N#CCC1CC(=O)c2[nH]c3ccccc3c2C1 (stereo not given) | -54%
26 | O=C1c2ccccc2C(=O)c2sccc21 | 51%
27 | CC/C(=C(\CC)c1ccc(O)c(CN(C)C)c1)c1ccc(OC)cc1 | 84% (active)
28 | O=S(=O)(O)N=Nc1ccc(O)cc1 | 99% (active)
29 | O=C1CCSC(=S)N1c1ccc(N=Nc2ccccc2)cc1 | 91% (active)
30 | CC(C)C(=O)NNc1ccccc1 | 57%
31 | O=C(CBr)c1ccc2cc(Br)c3ccccc3c2c1 | 96% (active)
32 | O=C1c2cc3c(cc2CC1Br)CCC3 (stereo not given) | 100% (active)
33 | O=C1NC(=O)N(c2ccc(Cl)c(Cl)c2)C1=O | 8%
34 | C[n+]1c(-c2cccc(OCCOCCOc3cccc(-c4c5cc(N)ccc5c5ccc(N)cc5[n+]4C)c3)c2)c2cc(N)ccc2c2ccc(N)cc21 | 95% (active)
35 | N#CC(C#N)C(C#N)c1ccc(Cl)c(Cl)c1 (stereo not given) | 100% (active)
36 | CCCCCCCCCCCCOC(=O)C[n+]1cccc(C(=O)Nc2ccc(Cl)cc2)c1 | 99% (active)
37 | CCC(=O)c1ccc2ccc3ccccc3c2c1 | 34%
38 | Cc1ccc(S(=O)(=O)NC(=O)CC2CCCCC2)cc1 | 93% (active)
39 | c1ccc(N/N=C(/CC/C(=N\Nc2ccccc2)c2ccccc2)c2ccccc2)cc1 | 90% (active)
40 | Cc1c(N)cc(I)cc1[N+](=O)[O-] | 7%

Same assay, conditions: S. cerevisiae mec2-1 strain, at 50.0 µM, stronger effect = higher value

Row | Compound | growth inhibition
41 | Nc1nc2c(ccc3ccccc32)s1 | 50.6%
42 | O=C(O)CCCCC1CCCCC1.[Cu+2] | -3.1%
43 | O=Cc1ccc(O)c2ccccc12 | 76.6% (active)
44 | CC(=Nc1ccc(N(C)C)cc1)c1ccccc1 | 54.8%
45 | C/C(Cl)=N\OC(=O)Nc1ccc(C)cc1 | 79.5% (active)
46 | COC(=O)C1CCC(c2ccccc2)CC1C(=O)OC (stereo not given) | 20.9%
47 | CCCCNC(=S)NC1C2CC3CC(C2)CC1C3 (stereo not given) | 98.5% (active)
48 | CCN(CC)CCOC(=O)CCN1CC2CCC(CC2)C1 | -22.1%
49 | CCOc1ccc(-c2nc3ccc(-c4nc5ccc(N6CCN(C)CC6)cc5[nH]4)cc3[nH]2)cc1 | 92.9% (active)
50 | NC(CCC(=O)NC(CS(=O)(=O)O)C(=O)O)C(=O)O (stereo not given) | 12.8%
51 | CSc1cc(C(=O)O)nc(N)n1 | 5%
52 | CCN(CC)CCCNc1c(O)cc(C)c2sc3ccccc3c(=O)c12 | 99.2% (active)
53 | C=C1C(=O)OC2C1CC1OC2C(C)CCC/C(C)=C\CCC1(C)O (stereo not given) | 92.8% (active)
54 | O=C1C=CC2=Nc3ccccc3CCC2=C1 | 99% (active)
55 | CC(C)CC(CC(C)C)OP(=O)(O)OC(CC(C)C)CC(C)C | 82.5% (active)
56 | O=C(O)c1ccccc1Cc1ccc2c(c1)Cc1ccccc1-2 | 66.3%
57 | Nc1c(F)cccc1F | 11.6%
58 | COc1cc(OC)c(SSCCCCS(=O)O)c(OC)c1 | 21.5%
59 | S=C1Nc2cnc3ccccc3c2SC1c1ccccc1 (stereo not given) | 92% (active)
60 | CC(C)CCCC(C)[C@H]1CCC(C2C[C@@H](O)[C@@H]3CC(O)[C@@H](O)C[C@]3(CO)C2=O)[C@]1(C)CCO (stereo not given in full) | 92.5% (active)

Row | Compound | growth inhibition
61 | CN(C)CC(CN(C)C)C(=O)c1ccc(Oc2ccc(Cl)c(Cl)c2)cc1 | 96.8% (active)
62 | CN1c2ccccc2C(C)(C)C12C=Cc1cc(O)ccc1O2 (stereo not given) | 47.6%
63 | CC(C)Cc1ncc(CC(C)C)n(O)c1=O | 87.8% (active)
64 | Nc1ccc(SSc2ccc(N)cc2)cc1 | 61.5%
65 | N#CCC1CC(=O)c2[nH]c3ccccc3c2C1 (stereo not given) | 7.7%
66 | O=C1c2ccccc2C(=O)c2sccc21 | 84.8% (active)
67 | CC/C(=C(\CC)c1ccc(O)c(CN(C)C)c1)c1ccc(OC)cc1 | 86.3% (active)
68 | O=S(=O)(O)N=Nc1ccc(O)cc1 | 94.3% (active)
69 | O=C1CCSC(=S)N1c1ccc(N=Nc2ccccc2)cc1 | 97.6% (active)
70 | CC(C)C(=O)NNc1ccccc1 | 34.2%
71 | O=C(CBr)c1ccc2cc(Br)c3ccccc3c2c1 | 44%
72 | O=C1c2cc3c(cc2CC1Br)CCC3 (stereo not given) | 87% (active)
73 | O=C1NC(=O)N(c2ccc(Cl)c(Cl)c2)C1=O | 36.5%
74 | C[n+]1c(-c2cccc(OCCOCCOc3cccc(-c4c5cc(N)ccc5c5ccc(N)cc5[n+]4C)c3)c2)c2cc(N)ccc2c2ccc(N)cc21 | 82.7% (active)
75 | N#CC(C#N)C(C#N)c1ccc(Cl)c(Cl)c1 (stereo not given) | 99.7% (active)
76 | CCCCCCCCCCCCOC(=O)C[n+]1cccc(C(=O)Nc2ccc(Cl)cc2)c1 | 99.2% (active)
77 | CCC(=O)c1ccc2ccc3ccccc3c2c1 | 26.4%
78 | Cc1ccc(S(=O)(=O)NC(=O)CC2CCCCC2)cc1 | 76.5% (active)
79 | c1ccc(N/N=C(/CC/C(=N\Nc2ccccc2)c2ccccc2)c2ccccc2)cc1 | 97% (active)
80 | Cc1c(N)cc(I)cc1[N+](=O)[O-] | 4.2%
